This is a sample that favours compounds with a hit; in the whole collection about 4.2% have one here.
hcDAF-12 act – activators of H. contortus DAF-12 nuclear receptor | AID 652067 | 370,000 compounds, 1.4% hits | HEK293 hcDAF-12 lit1-tk-luc reporter, luminescence; 0% DMSO, 100% Δ7-dafachronic acid | activation, % at 6.8 µM;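 active means activation above the mean of all tested compounds plus 3 SD, cut at about 5.5% in these data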;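 further: 100% = response to 3 µM Δ7-dafachronic acid high control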
ssDAF-12 act – S. stercoralis DAF-12 activation, primary screen; HEK293 ssDAF-12/GRIP1 lit1-tk-luc reporter, luminescence; % of 3 µM dafachronic acid response; activation, % at 6.8 µM; 370,000 compounds, 1% hits;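 active means activation above the mean over all tested compounds plus 3 SD, cut at about 0.9% in these data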;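 further: 0% = DMSO-only wells and 100% = 3 µM delta7-dafachronic acid wells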
DAX1 StAR inh – DAX1 (NR0B1) inhibition, primary screen; HEK293T StAR-luciferase reporter, SF-1/DAX-1 repression relief; inhibition, % at 6.8 µM; 370,000 compounds, 1.1% hits; AID 652010;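 active means inhibition above the mean over all tested compounds plus 3 SD, cut at about 3.6% in these data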;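 further: 0% = DAX-1 cells with DMSO and 100% = cells lacking DAX-1 with DMSO; higher inhibition means more luminescence from relief of DAX-1 repression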
Wnt bcat act – activators of Wnt/beta-catenin signaling; activation, % at 9.35 µM; 300,000 compounds, 1.2% hits; Wnt/beta-catenin reporter cell assay, activator, plate reader; AID 743398; in the data active means activation above about 30%, passing the limit was not always enough; inconclusive means no clear call, values can overlap the other calls;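 further: 0% = neutral control wells and 100% = positive control wells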
hgDAF12 agonist – agonists of H. glycines DAF-12 nuclear receptor; HEK293 GAL4-hgDAF12 UAS-luciferase reporter, agonist luminescence; normalized to butyrate control; 370,000 compounds, 1.8% hits; activation, % at 6.8 µM;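 active means activation above a cutoff set at the mean of all screened compounds plus 3 SD, cut at about 10% in these data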;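 further: 0% = DMSO wells and 100% = sodium butyrate wells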
esBAF inh – blocks esBAF chromatin remodeling in mouse ES cells; 350,000 compounds, 2% hits; Bmi1-luciferase knock-in reporter, 24 h; 100% = twice the neutral-well signal; reporter increase, % at 12.5 µM; in the data active means activation above about 40%; inconclusive means no clear call, values can overlap the other calls;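 further: 0% = median of the plate's neutral control wells and 100% = double that signal; a rise in the Bmi1 reporter signal indicates esBAF inhibition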
DAX1 inh confirm – confirmation of human DAX1 (NR0B1) inhibitors | AID 652134 | 2,400 compounds, 87% hits | shares compounds with DAX1 StAR inh | HEK293T StAR-promoter luciferase reporter, SF-1/DAX-1 repression | inhibition, % at 6.8 µM;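 active means inhibition above the average of every tested compound plus 3 SD, cut at about 3.8% in these data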;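 further: 0% = DAX-1 cells with DMSO and 100% = no DAX-1 control cells with DMSO; active compounds raise luminescence by relieving repression of the StAR reporter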
SF1 mutant ctr – counter-screen for DAX1 inhibitors: nonselective inhibitors with SF-1 AF2 mutant; 2,400 compounds, 78% hits; shares compounds with DAX1 StAR inh; HEK293 StAR-luciferase, luminescence; inhibition, % at 6.8 µM;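 active means inhibition above the mean of all tested compounds plus 3 SD, cut at about 3% in these data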;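 further: 0% = DAX-1 transfected cells with DMSO and 100% = cells without DAX-1 with DMSO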
LXR ag – counter-screen for hcDAF-12 agonists: agonists of human LXR-beta. shares compounds with hcDAF-12 act. HEK293 Gal4-LXR tk-luc reporter, luminescence, 24 h; normalized: DMSO 0%, positive control 100%. activation, % at 6.8 µM. 3,400 tested, under 10 active. AID 743027;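 active means mean percent activation of the reporter above a cutoff set as the average over tested compounds plus their standard deviation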
Target sequence (P55055 whole entry, looked up, the tested form may be a part): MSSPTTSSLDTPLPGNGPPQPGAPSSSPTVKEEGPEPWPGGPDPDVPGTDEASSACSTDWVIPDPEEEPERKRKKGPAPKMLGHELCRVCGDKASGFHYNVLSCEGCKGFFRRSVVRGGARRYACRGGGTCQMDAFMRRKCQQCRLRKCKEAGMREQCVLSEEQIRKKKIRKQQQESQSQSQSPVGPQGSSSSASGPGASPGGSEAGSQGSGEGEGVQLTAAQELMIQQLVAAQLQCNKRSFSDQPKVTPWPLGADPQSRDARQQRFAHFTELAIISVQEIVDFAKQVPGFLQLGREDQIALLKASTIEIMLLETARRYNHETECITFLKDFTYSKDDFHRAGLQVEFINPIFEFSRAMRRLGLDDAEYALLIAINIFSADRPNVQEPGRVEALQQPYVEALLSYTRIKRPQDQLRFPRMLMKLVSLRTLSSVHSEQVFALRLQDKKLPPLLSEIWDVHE
hcDAF12 conf – hcDAF-12 agonism, confirmation assay. shares compounds with hcDAF-12 act. HEK293 hcDAF-12 lit1-tk-luc reporter, luminescence; % of Δ7-dafachronic acid response. activation, % at 6.8 µM. 3,400 compounds, 61% hits;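 active means mean activation across triplicate tests above the threshold derived from the earlier primary screen, cut at about 5.5% in these data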;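 further: 0% = DMSO only wells and 100% = 3 µM Δ7-dafachronic acid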
hgDAF12 conf – hgDAF-12 agonism, confirmation assay | activation, % at 6.8 µM | 3,300 compounds, 80% hits | shares compounds with hgDAF12 agonist | HEK293 GAL4-hgDAF12 luciferase reporter, agonist mode; percent of butyrate response;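 active means mean activation over triplicate wells above the hit cutoff derived from the earlier primary screen, cut at about 11% in these data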;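 further: 0% = DMSO low control and 100% = 2 mM sodium butyrate high control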
LXRb DAF12 ctr – counter-screen for DAF-12 agonists: agonists of human LXR-beta. shares compounds with hgDAF12 agonist. HEK293 Gal4-LXR luciferase reporter, 24 h. activation, % at 6.8 µM. 3,300 tested, under 10 active;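 active means mean activation of the triplicate above a set limit carried over from the primary screen, none filed active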
Starred values were filed as active, the others as inactive; ? = inconclusive; nt = no result given.

SMILES	hcDAF-12 act	ssDAF-12 act	DAX1 StAR inh	Wnt bcat act	hgDAF12 agonist	esBAF inh	DAX1 inh confirm	SF1 mutant ctr	LXR ag	hcDAF12 conf	hgDAF12 conf	LXRb DAF12 ctr
CC(OC(=O)c1ccc2c(c1)OCCO2)C(=O)c1ccccc1 (stereo unspecified)	7.3*	1	12*	-1	14*	nt	11*	6.8*	2	7.8*	16*	1
O=C(NC(=S)Nc1ccc2c(c1)OCCO2)c1ccccc1F	5	1	7.6*	18	19*	54*	12*	7.0*	nt	nt	18*	1
Cc1cc2c(cc1C)NC(=O)C(C)CN2 (stereo unspecified)	12*	3.0*	5.7*	1	20*	23	16*	7.9*	2	11*	14*	1
Cc1occc1-c1nnc(SC(C)C(=O)Nc2ccccc2F)o1 (stereo unspecified)	4	0	10*	42*	15*	nt	9.5*	7.1*	nt	nt	14*	0
Cc1ccc(-c2ccc3c(c2)O[C@H](CN(C)CC2CC2)[C@H](C)CN([C@H](C)CO)S3(=O)=O)cc1	nt	nt	nt	nt	nt	-4	nt	nt	nt	nt	nt	nt
CC1CCN(C(=O)c2ccc3ccccc3c2)CC1	1	-1	7.9*	28	14*	34	6.8*	3.8*	nt	nt	15*	0
O=C(Nc1ccc2c(c1)Cc1ccccc1-2)c1ccco1	6.3*	0	5.6*	48*	17*	7	17*	10*	nt	nt	21*	1
O=C(C[C@@H]1CC[C@H](NC(=O)c2ccccc2)[C@H](CO)O1)Nc1ccc(-c2ccccc2)cc1	nt	nt	nt	nt	nt	13	nt	nt	nt	nt	nt	nt
CC(C)Cc1nnc(NC(=O)c2ccc3c(c2)OCCO3)s1	5.8*	0	8.1*	-2	15*	-12	15*	7.1*	nt	nt	13*	1
C[C@H](CO)N1C[C@H](C)[C@@H](CN(C)S(=O)(=O)c2ccc(Cl)cc2)OCCCC[C@H](C)Oc2ccc(NC(=O)CCCN(C)C)cc2C1=O	nt	nt	nt	nt	nt	5	nt	nt	nt	nt	nt	nt
O=C(Nc1ccc2c(c1)CCC2)Nc1ccccc1F	8.6*	1	16*	27	16*	5	13*	8.5*	2	8.6*	22*	1
Cc1cc(C(=O)NC2CCCC2)on1	-1	-1	2	-1	4	-7	nt	nt	nt	nt	nt	nt
COC(=O)c1ccc2c(c1)c(C#Cc1ccccc1)c(-c1ccccc1)n2C	2	-1	4.7*	-1	7	47*	2	2	nt	nt	nt	nt
CNc1nc(N2CCc3ccccc32)ncc1F	5.8*	1	5.1*	nt	15*	nt	11*	5.0*	nt	nt	15*	1
COc1ccc(-c2cnc3c(c2)C(=O)N([C@H](C)CO)C[C@H](C)[C@H](CN(C)Cc2cccc(C)c2)O3)cc1	nt	nt	nt	nt	nt	-6	nt	nt	nt	nt	nt	nt
C[C@H](C(=O)N(C)C[C@@H]1OCc2ccccc2-c2ccccc2C(=O)N([C@H](C)CO)C[C@@H]1C)c1ccccc1	nt	nt	nt	nt	nt	3	nt	nt	nt	nt	nt	nt
Cc1nn(-c2ccccc2)c(Cl)c1/C=N/Nc1nc2ccccc2[nH]1	9.5*	1.4*	4.8*	24	24*	nt	18*	6.3*	2	7.8*	22*	1
O=C(NCCc1ccc(Cl)cc1)c1ccc2nc[nH]c2c1	-1	-2	0	0	3	nt	nt	nt	nt	nt	nt	nt

Screens as filed in PubChem BioAssay.
